According to PubChem BioAssay AID1159580 (chemical genetic matrix, 2015):
Screen size: about 5,500 compounds; about 2,000 (36%) were called active. Not shown: some 18% with an inconclusive outcome. No stated cut-off is given here; in the data, active means normalized growth mostly below about 0.91 (no sharp cut-off); inconclusive means no clear call, values can overlap the other calls; inactive means mostly above about 0.92. This is one part of the list.

Test: chemical genetic growth profiling, strain panel (AID 1159580);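 further: tested at 20 µM; growth read once vehicle control cultures reached saturation at 30 °C; 1 = growth at the plate median or of vehicle wells; lower values mean less growth of the strain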
Conditions: S. cerevisiae deletion strains, growth OD

Measured: normalized growth

O=c1oc2ccccc2cc1O
inactive: locus YAL021C, strain ccr4, hits give low values 0.986 | locus YAL026C, strain drs2, hits give low values 0.975 | locus YAL030W, strain snc1, hits give low values 0.993 | locus YBL061C, strain skt5, hits give low values 0.993 | locus YBR009C, strain hhf1, hits give low values 1 | locus YBR021W, strain FUR4, hits give low values 1.03 | locus YBR023C, strain chs3, hits give low values 0.993 | locus YBR171W, strain sec66, hits give low values 0.977 | locus YBR229C, strain ROT2, hits give low values 1.03 | locus YBR231C, strain swc5, hits give low values 1.01 | locus YBR279W, strain paf1, hits give low values 0.994 | locus YCL011C, strain gbp2, hits give low values 1.01 | locus YCL016C, strain dcc1, hits give low values 0.999 | locus YCL029C, strain bik1, hits give low values 1.02 | locus YCL061C, strain MRC1, hits give low values 0.991 | locus YCL069W, strain vba3, hits give low values 0.968 | locus YCR088W, strain abp1, hits give low values 0.986 | locus YDL005C, strain med2, hits give low values 0.986 | locus YDL035C, strain GPR1, hits give low values 1.06 | locus YDL040C, strain nat1, hits give low values 0.994 | locus YDL074C, strain BRE1, hits give low values 1.13 | locus YDL101C, strain DUN1, hits give low values 1.01 | locus YDL134C, strain PPH21, hits give low values 1.07 | locus YDL185W, strain tfp1, hits give low values 0.998 | locus YDL192W, strain arf1, hits give low values 1.03 | locus YDR001C, strain nth1, hits give low values 0.984 | locus YDR069C, strain doa4, hits give low values 0.991 | locus YDR101C, strain arx1, hits give low values 0.991 | locus YDR137W, strain rgp1, hits give low values 0.969 | locus YDR159W, strain sac3, hits give low values 1.03 | locus YDR162C, strain NBP2, hits give low values 1.04 | locus YDR195W, strain ref2 1.01 | locus YDR297W, strain sur2, hits give low values 0.989 | locus YDR318W, strain mcm21, hits give low values 0.995 | locus YDR334W, strain swr1, hits give low values 0.96 | locus YDR335W, strain msn5, hits give low values 1 | locus YDR388W, hits give low values 0.992 | locus YDR392W, strain spt3, hits give low values 0.983 | locus YDR502C, strain sam2, hits give low values 0.986 | locus YEL003W, strain gim4, hits give low values 0.993 | locus YEL037C, strain rad23, hits give low values 0.979 | locus YEL061C, strain CIN8 (second series), hits give low values 0.976 | locus YER015W, strain faa2, hits give low values 1.01 | locus YER016W, strain bim1, hits give low values 1 | locus YER110C, hits give low values 0.974 | locus YER111C, strain swi4, hits give low values 0.988 | locus YER155C, strain BEM2 (second series), hits give low values 0.989 | locus YER155C, strain BEM2, hits give low values 1.02 | locus YER167W, strain BCK2, hits give low values 1.03 | locus YFR010W, strain ubp6, hits give low values 0.963 | locus YGL078C, strain dbp3, hits give low values 0.953 | locus YGL086W, strain mad1, hits give low values 0.994 | locus YGL167C, strain pmr1, hits give low values 0.99 | locus YGL173C, strain kem1, hits give low values 0.996 | locus YGL227W, strain vid30, hits give low values 0.995 | locus YGL240W, strain doc1, hits give low values 0.984 | locus YGL248W, strain PDE1, hits give low values 1.04 | locus YGL253W, strain hxk2, hits give low values 0.994 | locus YGR135W, strain pre9, hits give low values 0.969 | locus YGR252W, strain gcn5, hits give low values 0.924 | locus YHR013C, strain ard1, hits give low values 1.04 | locus YHR027C, strain rpn1, hits give low values 0.986 | locus YHR079C, strain IRE1 (second series), hits give low values 0.986 | locus YHR094C, strain hxt1, hits give low values 0.989 | locus YHR129C, strain ARP1, hits give low values 1.06 | locus YHR142W, strain chs7, hits give low values 0.974 | locus YHR200W, strain rpn10, hits give low values 0.983 | locus YIL066C, strain RNR3, hits give low values 1.04 | locus YIL073C, strain SPO22, hits give low values 1.08 | locus YIL125W, strain kgd1, hits give low values 1 | locus YIR030C, strain dcg1, hits give low values 1 | locus YJL092W, strain hpr5, hits give low values 0.987 | locus YJL095W, strain BCK1 (second series), hits give low values 0.982 | locus YJL095W, strain BCK1, hits give low values 1.11 | locus YJL115W, strain asf1, hits give low values 0.98 | locus YJL129C, strain trk1, hits give low values 0.989 | locus YJL134W, strain LCB3, hits give low values 1.02 | locus YJL154C, strain vps35, hits give low values 0.987 | locus YJL164C, strain tpk1, hits give low values 0.99 | locus YJL166W, strain qcr8, hits give low values 0.992 | locus YJL168C, strain set2, hits give low values 0.989 | locus YJL187C, strain SWE1 (second series), hits give low values 1.03 | locus YJL187C, strain SWE1, hits give low values 0.996 | locus YKL009W, strain mrt4, hits give low values 0.937 | locus YKL068W, hits give low values 0.978 | locus YKL085W, strain MDH1 (second series), hits give low values 0.99 | locus YKL085W, strain MDH1, hits give low values 0.99 | locus YKL160W, strain elf1, hits give low values 1.01 | locus YKL190W, strain CNB1, hits give low values 1.04 | locus YKR001C, strain vps1, hits give low values 1.02 | locus YKR026C, strain gcn3, hits give low values 0.988 | locus YKR091W, strain srl3, hits give low values 0.994 | locus YLL001W, strain dnm1, hits give low values 0.985 | locus YLL026W, hits give low values 1 | locus YLL041C, strain sdh2, hits give low values 1.01 | locus YLR027C, strain aat2, hits give low values 1.01 | locus YLR039C, strain RIC1, hits give low values 1.16 | locus YLR058C, strain SHM2, hits give low values 1.04 | locus YLR102C, strain apc9, hits give low values 1.01 | locus YLR221C, strain rsa3, hits give low values 1 | locus YLR258W, strain gsy2, hits give low values 0.987 | locus YLR262C, strain YPT6 (second series), hits give low values 0.898 | locus YLR262C, strain YPT6, hits give low values 1.07 | locus YLR268W, strain sec22, hits give low values 0.997 | locus YLR320W, strain mms22, hits give low values 1 | locus YLR342W, strain FKS1 (second series), hits give low values 1.04 | locus YLR342W, strain FKS1, hits give low values 0.985 | locus YLR357W, strain rsc2, hits give low values 1 | locus YLR370C, strain arc18, hits give low values 0.983 | locus YLR371W, strain rom2, hits give low values 1.02 | locus YLR384C, strain iki3, hits give low values 1 | locus YLR418C, strain cdc73, hits give low values 1.11 | locus YML016C, strain PPZ1, hits give low values 1.03 | locus YML032C, strain rad52, hits give low values 0.995 | locus YML120C, strain ndi1, hits give low values 0.981 | locus YML124C, strain tub3, hits give low values 1.01 | locus YMR058W, strain fet3, hits give low values 0.984 | locus YMR078C, strain ctf18, hits give low values 0.985 | locus YMR125W, strain sto1, hits give low values 0.972 | locus YMR129W, hits give low values 1 | locus YMR205C, strain PFK2, hits give low values 1.01 | locus YMR223W, strain ubp8, hits give low values 1 | locus YMR231W, strain pep5, hits give low values 0.977 | locus YMR307W, strain GAS1, hits give low values 1.3 | locus YNL067W, strain RPL9B, hits give low values 1.03 | locus YNL071W, strain lat1, hits give low values 0.978 | locus YNL128W, strain TEP1, hits give low values 1.03 | locus YNL209W, strain ssb2, hits give low values 0.998 | locus YNL233W, strain BNI4, hits give low values 1.08 | locus YNL248C, strain rpa49, hits give low values 0.958 | locus YNL250W, strain rad50, hits give low values 1.01 | locus YNL271C, strain bni1, hits give low values 0.987 | locus YNL298W, strain CLA4, hits give low values 0.993 | locus YNL307C, strain MCK1, hits give low values 1 | locus YNL322C, strain KRE1 (second series), hits give low values 0.989 | locus YNR049C, strain mso1, hits give low values 0.998 | locus YNR052C, strain pop2, hits give low values 0.948 | locus YOL012C, strain htz1 1.2 | locus YOL147C, strain pex11, hits give low values 1 | locus YOR001W, strain rrp6, hits give low values 0.985 | locus YOR061W, strain CKA2, hits give low values 1.02 | locus YOR069W, strain VPS5, hits give low values 1.02 | locus YOR070C, strain gyp1, hits give low values 0.997 | locus YOR080W, strain dia2, hits give low values 0.984 | locus YOR083W, strain WHI5, hits give low values 0.986 | locus YOR106W, strain vam3, hits give low values 0.946 | locus YOR136W, strain idh2, hits give low values 0.985 | locus YOR144C, strain elg1, hits give low values 0.996 | locus YOR184W, strain ser1, hits give low values 0.98 | locus YOR265W, strain rbl2, hits give low values 0.992 | locus YOR270C, strain vph1, hits give low values 0.87 | locus YOR290C, strain snf2, hits give low values 0.984 | locus YOR316C, strain cot1, hits give low values 0.991 | locus YPL051W, strain arl3, hits give low values 0.997 | locus YPL055C, strain LGE1, hits give low values 1.13 | locus YPL078C, strain atp4, hits give low values 0.966 | locus YPL106C, strain sse1, hits give low values 0.988 | locus YPL240C, strain hsp82, hits give low values 0.997 | locus YPL241C, strain CIN2, hits give low values 1.04 | locus YPR119W, strain clb2, hits give low values 1.01 | locus YPR141C, strain kar3, hits give low values 1 | locus YPR163C, strain tif3, hits give low values 1 | locus YPR167C, strain met16, hits give low values 0.993 | strain wtn01, hits give low values 0.984
